For 12 compounds, composite z-score and z-score results are on record in PubChem BioAssay.

Test [1] can be described thus: small molecules captured by biotinylated probe aFSTL3 – biochemical, small-molecule microarray, fluorescence 635/667, stem cell growth factor project, primary screen (AID 1064).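 Further: measures binding of the biotinylated anti-FSTL3 antibody to printed compounds.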 The settings on record: higher = more signal.
The nature of test [2]: binders from COS7 lysate, DM2A8 probe, primary screen, torsin A project, cell lysate, small-molecule microarray, fluorescence 635/667 (AID 1065). The settings on record: higher = more signal, COS7 lysate expressing mutant human TOR1A.
Test [3] in a line: small molecules captured by biotinylated probe aFGF2 – biochemical, small-molecule microarray, fluorescence 635/667, stem cell growth factor project, primary screen (AID 1067).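 Further: measures binding of biotinylated aFGF2 protein to printed compounds on slides; z-score merges feature fluorescence and signal-to-noise across triplicate slides.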 The following applies: higher = more signal.
Test [4] can be described thus: small molecules captured by biotinylated probe aFGF10 – biochemical, small-molecule microarray, fluorescence 635/667, stem cell growth factor project, primary screen (AID 1071).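 Further: score merges 667 nm spot intensity and signal to noise from triplicate slides.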 The following applies: higher = more signal.
Test [5] concerns the target Neurogenic locus notch homolog protein 2 (Homo sapiens) (UniProt Q04721). In words: small molecules binding Notch2 protein – biochemical, small-molecule microarray, 635 nm fluorescence, stem cell growth factors, primary screen (AID 1073). The settings on record: higher = more signal.
The target of test [6] is Pro-neuregulin-1, membrane-bound isoform (Homo sapiens) (UniProt Q02297). The test can be described thus: small molecules binding neuregulin-1 protein – biochemical, small-molecule microarray, fluorescence 635/667, psychiatric disease protein project, primary screen (AID 1075).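 Further: score combines 667 nm spot fluorescence with signal to noise.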 The following applies: NRG1 binding, 635 nm fluorescence, higher = more signal.
Sequence of Pro-neuregulin-1, membrane-bound isoform (Homo sapiens) (Q02297 whole entry, looked up, the tested form may be a part, canonical isoform): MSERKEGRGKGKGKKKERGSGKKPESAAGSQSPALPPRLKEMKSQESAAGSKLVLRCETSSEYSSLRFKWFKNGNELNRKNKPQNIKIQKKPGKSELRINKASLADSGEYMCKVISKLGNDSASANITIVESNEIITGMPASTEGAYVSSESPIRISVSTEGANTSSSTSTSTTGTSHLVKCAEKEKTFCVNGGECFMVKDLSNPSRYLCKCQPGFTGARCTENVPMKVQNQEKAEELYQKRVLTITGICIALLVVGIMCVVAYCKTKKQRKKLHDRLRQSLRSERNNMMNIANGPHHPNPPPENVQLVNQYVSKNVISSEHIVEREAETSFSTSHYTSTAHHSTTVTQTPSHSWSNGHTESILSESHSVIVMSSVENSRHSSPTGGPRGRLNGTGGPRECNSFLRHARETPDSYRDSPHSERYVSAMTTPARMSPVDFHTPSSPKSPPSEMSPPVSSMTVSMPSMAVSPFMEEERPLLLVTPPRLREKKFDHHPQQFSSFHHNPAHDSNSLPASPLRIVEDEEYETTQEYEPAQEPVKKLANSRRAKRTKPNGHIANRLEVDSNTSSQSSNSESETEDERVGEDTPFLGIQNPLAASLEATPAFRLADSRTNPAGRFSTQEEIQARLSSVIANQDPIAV
Test [7] concerns Neuregulin-1 EGF-like domain. In words: small molecules binding NRG1 EGF domain – biochemical, small-molecule microarray, 635 nm fluorescence, primary screen (AID 1081).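 Further: binding of the protein to compounds printed on small-molecule microarray slides.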 The settings on record: higher = more signal.
A short description of test [8]: FRG1 expression reporter modulators in myotubes – cell-based, C2C12 myotubes, firefly/Renilla luciferase, luminescence, FRG1 inhibition for FSHD, primary screen (AID 1084). The settings on record: FRG1 promoter luciferase, higher = more signal, called active from +8 up or from −8 down.
The nature of test [9]: small molecules captured by biotinylated probe aFST – biochemical, small-molecule microarray, fluorescence 635/667, stem cell growth factor project, primary screen (AID 1086).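 Further: score merges 667 nm fluorescence with signal-to-noise of each printed compound spot.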 The settings on record: higher = more signal.
A short description of test [10]: binders of probe aHhip on microarray, primary screen, stem cell growth factor project, biochemical, small-molecule microarray, fluorescence 635/667 (AID 1087).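 Further: score merges spot fluorescence at 667nm with spot signal to noise ratio.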 The following applies: higher = more signal.

Each structure is given as a SMILES string. Calls of active or inactive are those of the source.

Sequence of Neurogenic locus notch homolog protein 2 (Homo sapiens) (Q04721 whole entry, looked up, canonical isoform): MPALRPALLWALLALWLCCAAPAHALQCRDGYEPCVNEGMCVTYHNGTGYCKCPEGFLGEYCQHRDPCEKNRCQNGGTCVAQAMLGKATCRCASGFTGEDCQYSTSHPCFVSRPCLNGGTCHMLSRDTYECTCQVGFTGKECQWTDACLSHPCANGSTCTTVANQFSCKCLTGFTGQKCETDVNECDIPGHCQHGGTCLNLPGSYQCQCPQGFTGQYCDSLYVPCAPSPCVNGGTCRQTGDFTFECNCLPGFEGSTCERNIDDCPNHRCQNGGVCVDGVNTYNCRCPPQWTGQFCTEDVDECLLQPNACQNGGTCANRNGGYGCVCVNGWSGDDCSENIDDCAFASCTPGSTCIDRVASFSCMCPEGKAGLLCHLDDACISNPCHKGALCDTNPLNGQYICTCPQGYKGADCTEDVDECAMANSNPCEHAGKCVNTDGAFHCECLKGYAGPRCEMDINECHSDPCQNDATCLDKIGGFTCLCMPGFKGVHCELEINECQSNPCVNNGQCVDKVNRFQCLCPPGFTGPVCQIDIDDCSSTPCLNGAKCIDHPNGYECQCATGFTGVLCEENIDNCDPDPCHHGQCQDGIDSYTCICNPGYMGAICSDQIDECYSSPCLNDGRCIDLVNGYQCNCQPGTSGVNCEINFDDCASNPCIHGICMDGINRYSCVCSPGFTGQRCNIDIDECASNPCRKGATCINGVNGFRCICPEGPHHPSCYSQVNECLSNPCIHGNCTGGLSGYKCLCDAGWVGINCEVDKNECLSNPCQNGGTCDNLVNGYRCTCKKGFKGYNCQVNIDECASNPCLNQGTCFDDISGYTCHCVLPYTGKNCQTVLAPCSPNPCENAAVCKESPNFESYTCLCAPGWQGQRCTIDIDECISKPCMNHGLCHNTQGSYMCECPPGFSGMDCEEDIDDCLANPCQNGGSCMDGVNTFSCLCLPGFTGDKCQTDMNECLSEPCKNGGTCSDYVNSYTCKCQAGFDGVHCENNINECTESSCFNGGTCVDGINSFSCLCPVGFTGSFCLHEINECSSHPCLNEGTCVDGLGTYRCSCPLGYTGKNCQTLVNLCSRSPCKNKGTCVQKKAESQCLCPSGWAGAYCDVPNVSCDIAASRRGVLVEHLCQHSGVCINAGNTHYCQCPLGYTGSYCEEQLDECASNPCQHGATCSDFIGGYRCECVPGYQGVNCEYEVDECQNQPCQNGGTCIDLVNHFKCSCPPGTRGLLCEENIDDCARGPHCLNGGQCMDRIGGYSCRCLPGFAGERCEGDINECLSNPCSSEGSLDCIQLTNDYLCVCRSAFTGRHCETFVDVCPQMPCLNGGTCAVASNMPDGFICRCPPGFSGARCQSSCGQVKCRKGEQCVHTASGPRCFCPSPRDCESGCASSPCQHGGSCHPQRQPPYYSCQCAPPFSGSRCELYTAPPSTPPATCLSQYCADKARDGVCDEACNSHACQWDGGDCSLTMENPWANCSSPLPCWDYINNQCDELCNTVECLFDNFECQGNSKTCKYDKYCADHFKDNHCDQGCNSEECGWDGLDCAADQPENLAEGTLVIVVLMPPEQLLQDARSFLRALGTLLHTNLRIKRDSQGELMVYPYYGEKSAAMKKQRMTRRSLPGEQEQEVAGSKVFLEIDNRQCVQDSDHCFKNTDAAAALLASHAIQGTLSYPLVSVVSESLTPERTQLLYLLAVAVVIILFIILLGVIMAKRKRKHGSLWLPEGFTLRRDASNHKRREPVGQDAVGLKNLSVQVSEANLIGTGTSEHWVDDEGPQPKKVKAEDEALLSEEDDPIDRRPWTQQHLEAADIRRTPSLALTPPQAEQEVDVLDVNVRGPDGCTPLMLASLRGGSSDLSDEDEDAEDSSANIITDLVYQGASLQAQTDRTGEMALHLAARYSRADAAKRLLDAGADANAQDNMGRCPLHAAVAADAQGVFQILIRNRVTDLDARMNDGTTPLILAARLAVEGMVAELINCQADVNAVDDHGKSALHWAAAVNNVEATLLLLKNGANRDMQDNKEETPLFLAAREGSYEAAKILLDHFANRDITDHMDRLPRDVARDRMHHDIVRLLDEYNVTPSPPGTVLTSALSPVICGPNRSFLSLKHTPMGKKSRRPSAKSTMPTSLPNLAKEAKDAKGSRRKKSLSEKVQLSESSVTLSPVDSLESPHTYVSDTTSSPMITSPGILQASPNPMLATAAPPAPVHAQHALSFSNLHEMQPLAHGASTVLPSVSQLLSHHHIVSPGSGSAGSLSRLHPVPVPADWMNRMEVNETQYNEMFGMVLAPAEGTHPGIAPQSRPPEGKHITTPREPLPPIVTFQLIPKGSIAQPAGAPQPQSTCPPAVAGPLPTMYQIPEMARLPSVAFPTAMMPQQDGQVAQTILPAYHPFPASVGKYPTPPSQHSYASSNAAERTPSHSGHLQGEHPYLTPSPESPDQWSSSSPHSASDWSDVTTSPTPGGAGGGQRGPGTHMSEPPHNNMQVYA

In the case of `C[N+](C)(C)CCCCNC(=O)[C@@H]1C[C@@H]2C(=O)N3CCC[C@H]3C(=O)N2[C@@H]1c1cccc(OCCO)c1`, the composite z-score was -0.215 in test [1]; 1.3 in test [2]; -0.148 in [3]; 0.712 in test [4]; -0.145 in [5]; 0.837 in [6]. Also, the composite z-score in [7] was determined as 1.03; in test [9], 0.209; in test [10], 0.171. Further, in [8], the z-score was 1.19 (inactive).

On to `CCOC(=O)C[C@H]1[C@H](OC(=O)c2ccccc2-c2ccccc2)[C@@H](NC(=O)c2ccc(-c3ccccc3)cc2)c2cc(OCCCO)ccc2N1C(=O)Cc1ccc(OC)cc1`, for which the composite z-score in test [1] was -0.191; in [2], -0.0021; in test [3] it was -0.0642; in test [4], 0.389; in [5], 0.212; in test [6], -0.109. Further, the composite z-score in [7] was 0.373; in test [9], 0.437; in test [10], -0.0346. Moreover, in [8], the z-score was 0.524 (inactive).

Consider `CC[C@H]1C2=C3C(CC[C@H]4C(OC)OC[C@](C)([C@@H]34)N(C(=O)OC(C)(C)C)C2)C(CO)C1CO` (stereo not given in full), for which the composite z-score in test [1] stood at 1.21; in test [2], 0.896; in [3] it was 0.181; in test [4], 0.366; in [5], 1.65; in [6] it was 1.32. Further, the results for the composite z-score in test [7], in [9] and in test [10] were 1.13, 1.87 and 0.0053, respectively. The z-score in test [8] is -0.342 (inactive).

As to `O=C1C2C=CC(C(O)Cc3ccccc3)N(Nc3ccc([N+](=O)[O-])cc3)C2C(=O)N1c1ccccc1` (stereo not given), the composite z-score was 0.159 in test [1]; -0.0657 in test [2]; -0.06 in [3]; 0.699 in [4]; 1.15 in [5]; 1.83 in [6]. In addition, the composite z-score was determined as 1.33 in [7], 0.638 in [9] and 0.413 in [10]. The z-score in test [8] is 1.19 (inactive).

For `C=CCN(C(=O)C1N(c2ccc(CCO)cc2)C(=O)C2C(C(=O)O)C3C=CC21O3)C(C)(C)C` (stereo not given), the composite z-score in test [1] was 1.73; in [2], -1.15; in test [3], -0.243; in [4] it was -2.12; in test [5], -2.34; in test [6] it was -0.367. The values for the composite z-score in test [7], in test [9] and in test [10] were 0.915, -1.08 and -0.403, respectively. For the same compound, in [8], the z-score is 0.4 (inactive).

With `[N-]=[N+]=NCc1ccccc1C[C@@]1(C(=O)N2CCOCC2)N=C(c2ccc(OCCCO)cc2)O[C@@H]1c1ccccc1N=[N+]=[N-]`, the composite z-score in [1] worked out at 0.308; in test [2], 0.968; in test [3] it was 0.345; in test [4] it was 0.819; in [5], 1.59; in test [6], 1.13. In addition, the composite z-score in test [7] is 1.26; in test [9], 0.889; in test [10] it was -0.146. In addition, the z-score in test [8] is -2.14 (inactive).

For `C=CCc1cccc([C@@H]2[C@@H](C)CC[C@H]3C(=O)N4[C@H](c5cccc(CC=C)c5)[C@@H](C)CC[C@H]4C(=O)N23)c1`, the composite z-score in test [1] is 0.0575; in [2], 0.537; in [3], -0.0677; in test [4], 0.873; in test [5] it was 1.07; in test [6], 1.12. Also, the results for the composite z-score in test [7], in test [9] and in test [10] were 0.536, 0.56 and 0.154, respectively. Moreover, the z-score in test [8] is 0.313 (inactive).

In the case of `CC(C)N1CC=CC23O[C@@H]4/C=C\CCCOC(=O)C4[C@H]2C(=O)N(CCCCCO)[C@@H]3C1=O` (stereo not given in full), the composite z-score is 0.378 in test [1]; 2.29 in test [2]; -0.226 in test [3]; -1.52 in test [4]; -2.17 in test [5]; 1.16 in test [6]. Further, the results for the composite z-score in [7], in [9] and in test [10] were 0.665, -0.729 and 0.0176, respectively. Further, the z-score in test [8] is 0.561 (inactive).

`COc1ccc([Si](C)(C)[C@@H]2[C@@H](CC(=O)N(CCO)Cc3ccccc3)O[C@]3(C(=O)N(Cc4cccc(N5CCC5=O)c4)c4ccccc43)[C@H]2C)cc1`: the composite z-score is -0.113 in test [1]; 0.861 in [2]; -0.116 in test [3]; 0.434 in test [4]; 0.205 in test [5]; 0.712 in test [6]. Also, the composite z-score in test [7] was determined as 1.13; in test [9], 0.147; in test [10], 0.0373. In addition, the z-score in test [8] is -0.645 (inactive).

For `COC(=O)[C@@]1(Cc2ccccc2CN=[N+]=[N-])N=C(c2ccc(OCCCO)cc2)O[C@H]1c1ccccc1N=[N+]=[N-]`, the composite z-score in test [1] is 0.127; in test [2], -0.523; in [3], -0.0004; in [4] it was -0.259; in test [5], 0.167; in test [6] it was 1.09. The composite z-score in [7] is 1.13; in test [9], 0.19; in test [10], 0.0826. The z-score in test [8] was 1.17 (inactive).

For the compound `O=C/C=C/c1ccc(/C=C/c2ccccc2)cc1`, the composite z-score in test [1] is 1.02; in test [2] it was 0.107; in test [3], -0.105; in [4], -0.324; in test [5] it was -0.429; in test [6], -0.422. The composite z-score was -0.34 in [7], 0.204 in test [9] and 0.154 in [10]. Further, the z-score in test [8] was 3.71 (inactive).

With `O=C1O[C@@H](c2ccccc2)[C@@H](c2ccccc2)N2[C@@H](c3ccc(OCCO)cc3)[C@]3(C(=O)Nc4ccc(C#CCCO)cc43)[C@@H](C(=O)N3CCN(c4ncccn4)CC3)[C@H]12`, the composite z-score is -0.375 in test [1]; 0.388 in test [2]; 0.0364 in test [3]; 0.617 in [4]; 0.731 in [5]; 1.2 in [6]. The composite z-score is 1.2 in [7], 0.488 in test [9] and -0.171 in test [10]. The z-score in [8] is 0.126 (inactive).
